# Bioassay records deposited in PubChem BioAssay by National Center for Advancing Translational Sciences (NCATS).
# In the library only some 5.7% were active in any assay of this set; here they are far more common.
# KB-V1 MDR tox: qHTS assay for MDR1-selective chemotherapeutics: Primary screen using the drug-selected MDR subline cells KB-V1. KB-V1 MDR cells viability, CellTiter-Glo, 72 h. Potency, µM (titrated, usually from 46.1 µM), most hits filed as cytotoxic. hit rate 3.4% among 400,000; also: nearly all actives have a fitted effect of over 60% in size
#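 Cells of the MDR subline KB-V1 are plated, dosed with compound at multiple concentrations, and incubated 72 h at 37 degrees C; CellTiter-Glo is then added and luminescence read after 10 min.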
# KB-3-1 tox: qHTS assay for MDR1-selective chemotherapeutics: Primary screen using the parental adenocarcinoma cell KB-3-1. KB-3-1 viability, CellTiter-Glo ATP luminescence, 72 h. hit rate 1.4% among 400,000. Potency, µM (highest dose often 46.1 µM), most hits filed as cytotoxic; also: nearly all actives have a fitted effect of over 60% in size
#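 Parental KB-3-1 adenocarcinoma cells in phenol-red-free DMEM with 10% FBS were pin-treated with compounds at several concentrations, incubated 72 h at 37 °C, and viability read by CellTiter-Glo luminescence; concentration-effect curves were fitted after normalization.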
# HT1080-NT tox: qHTS for induction of synthetic lethality in tumor cells producing 2HG: qHTS for the HT-1080-NT fibrosarcoma cell line. HT-1080-NT fibrosarcoma viability, CellTiter-Glo ATP luminescence, 48 h. Potency, µM (top dose mostly 46.1 µM), for inactives: top-dose activity, negative = less viability, actives largely listed as cytotoxic. hit rate 1.6% among 360,000. AID 686970, 2013;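 also: NT is the 2HG producing partner of a matched IDH1 knockdown line; 0% = DMSO-treated cells and -100% = media-only wells without cells; nearly all actives have a fitted effect of over 55% in size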
#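 Viability by CellTiter-Glo luminescence after 48 h compound exposure at 37C of HT-1080-NT cells (750/well, RPMI, 5% FBS). % activity scaled between DMSO wells and medium-only wells, then curve-fitted and categorized by curve class.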
# HT1080 IDH1KD tx: qHTS for induction of synthetic lethality in tumor cells producing 2HG: qHTS for the HT-1080-IDH1KD cell line | hit rate 2% among 360,000 | HT-1080 IDH1 knockdown viability, ATP luminescence, 48 h | AID 686971, 2013 | Potency, µM (top dose mostly 46.1 µM), for the others: at the highest dose activity, negative = toxicity, actives largely listed as cytotoxic;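 also: 0% = DMSO wells and -100% = cell-free medium wells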
#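 HT-1080-IDH1KD cells (IDH1 knocked down), 750/well in RPMI with 5% FBS, treated with compound 48 h at 37 degrees C. Viability by CellTiter-Glo luminescence, normalised to DMSO and no-cell wells; concentration-response curves classed.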
# * hit, by the source's call; i = inactive; ? = inconclusive; · = no result shown; ! = not confirmed by another sample; [ ] = dose if it differs, or a comment. Calls follow the shape of the dose curve; as a rule, active = well fitted curve in the direction sought with a large enough effect; inconclusive = small, poorly fitted or top-dose-only effect, or another doubt; inactive = no such curve, though single readings can be large; an effect the other way counts as inactive or inconclusive. Unless noted, % is scaled to controls: 0 for no effect and ±100 for the full control effect; potency is read from the fitted curve at half-maximal effect.
SMILES,KB-V1 MDR tox,KB-3-1 tox,HT1080-NT tox,HT1080 IDH1KD tx
CCOC(=O)c1[nH]c2ccccc2c1NC(=O)c1ccc(OC)c(OC)c1,i,i,·,·
C[C@@H]1CN([C@@H](C)CO)C(=O)c2cc(NC(=O)Nc3ccc(F)cc3)ccc2O[C@@H]1CN(C)Cc1ccc(Oc2ccccc2)cc1,?,i,?,16µM*
CCOC(=O)CN1C(c2ccc(O)cc2)Nc2ccc(Br)cc2C1c1ccccc1 (stereo unspecified),?,?,16µM*,?
NC(=O)c1cccc(-c2ccnc3c2CC(C(=O)NCc2cccc(Cl)c2)O3)c1 (stereo unspecified),i,?,?,9.2µM*
COc1ccc(NC(=O)CN2C(=O)CC(c3ccc(C)c(C)c3)=Nc3ccccc32)cc1OC,i,i,·,·
CCSc1nc(COC(=O)NC)c(COC(=O)NC)n1C,?,i,17%,1%
COc1ccc(OC)c(/C=C/c2cc3ccccc3cn2)c1,i,5.2µM*,·,·
COc1ccc(Nc2nc(Nc3ccc(OC)cc3)nc(-n3[nH]c(=O)c(C)c3C)n2)cc1,1.2µM*,i,?,?
O=C(NCCc1ccccc1F)C1CC(=O)N(c2cccc(C(F)(F)F)c2)C1 (stereo unspecified),13µM*,i,2%,8%
CCc1cc2c(=O)[nH]c(N3CCCC3)nc2s1,i,i,6%,9%
CCOCCCNC(=O)c1[nH]c2cc(C)ccc2c1Sc1ccc(Cl)cc1,i,i,·,·
COc1cc(-c2noc(C)c2-c2ccc3[nH]ccc3c2)cc(OC)c1OC,1.8µM*!,1.8µM*,1µM*,0.037µM*
COc1cc2c(cc1OC)C(c1oc(-c3ccc(-c4cc(Cl)ccc4Cl)o3)cc1C)=NCC2,i,?,·,·
O=C(Nc1ccc(Br)cc1)C1CCN(C(=O)c2ccco2)CC1,21µM*,i,-15%,-8%
Cc1ccc(-n2c(=O)[nH]c3ncccc3c2=O)cc1,i,i,-6%,-3%
Cc1cccc(Cn2c(=O)n3nc(-c4ccccc4)nc3c3ccccc32)c1,?,i,·,·
COc1ccc(N2CCN(c3oc(-c4ccco4)nc3C#N)CC2)cc1,15µM*,?,10%,3%
CC1(C)CC(=O)c2c(oc3c(Cl)cc(NS(=O)(=O)c4ccc(Cl)cc4)cc23)C1,i,i,·,·
COc1ccc(N/N=C(/C(C)=O)N2CCCc3ccccc32)cc1,i,21µM*,-26%,-23%
COc1ccc(S(=O)(=O)N2CCCCCC2)cc1C(=O)Nc1ccc(C)cn1,i,i,11%,5%
COc1cc(NC(=O)N2CCC3(CC2)Nc2ccccc2-n2cccc23)cc(OC)c1OC,i,?,·,·
COc1ccc(S(=O)(=O)N2CCCC(C(=O)Nc3cccnc3)C2)cc1Cl (stereo unspecified),?,16µM*,1%,?
CCN(CC)CCCNC(=O)c1ccc2c(Cl)c3c(nc2c1)CCCC3,?,i,23µM*,29µM*
COc1ccc(NC(=O)C(CC(C)C)NC(=O)C2CCCCC2)cc1 (stereo unspecified),i,i,·,·
COc1ccc(NC(=O)CCc2ccccc2)cc1S(=O)(=O)N1CCCCC1,5.2µM*,?,-2%,0%
SMILES,KB-V1 MDR tox,KB-3-1 tox,HT1080-NT tox,HT1080 IDH1KD tx
O=C(c1ccccc1Cl)n1nc(-c2cccnc2)nc1NCc1ccc(F)cc1,i,i,·,·
COc1ccc2c(-c3cc4ccc(OCc5ccc(F)cc5)cc4oc3=O)cc(=O)oc2c1,8.2µM*,7.3µM*,18%,5%
Cc1nc(-c2cccnc2)sc1C(=O)Nc1cccc(C(F)(F)F)c1,16µM*,i,10%,18%
CC[C@]12c3[nH]c4cc(-c5ccco5)ccc4c3CCN1C(=O)[C@@H](CC(=O)NCc1cccc(C(F)(F)F)c1)C[C@@H]2C(=O)N1CCN(C(=O)C2CC2)CC1,i,?,-26%,?
CCSC1=NC2(CCN(C(=O)NC3CCCCC3)CC2)N=C1c1ccc(C)cc1,i,i,·,·
CC(C)(C)c1nnc(NC(=O)c2cc(-c3ccccc3)nc3ccccc23)s1,i,i,-21%,-20%
COc1ccccc1C(=O)N1CCCC(c2nc(-c3cc(OC)c(OC)c(OC)c3)no2)C1 (stereo unspecified),4.6µM*,i,6%,18%
